Compound activity deposited in PubChem BioAssay by National Center for Advancing Translational Sciences (NCATS).
MCF10A rerep: A quantitative high throughput screen for small molecules that induce DNA re-replication in MCF 10a normal breast cells; Potency, µM (doses to about 46.1 µM), for inactives: at the top dose activity, positive = re-replication, most hits filed as activators; 350,000 tested, 2.9% active; MCF 10A DNA re-replication, Hoechst nuclear intensity, 48 h; further: % of control where 0% means no effect; nearly all actives have a fitted effect of over 50% in size
KB-V1 MDR tox: qHTS assay for MDR1-selective chemotherapeutics: Primary screen using the drug-selected MDR subline cells KB-V1. KB-V1 MDR cells viability, CellTiter-Glo, 72 h. Potency, µM (doses to about 46.1 µM), usual class: cytotoxic. 400,000 tested, 3.4% active. AID 1347076, 2019; further: on the % scale 0 is the no-effect control and ±100 the full control effect; nearly all actives have a fitted effect of over 60% in size
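Drug-selected KB-V1 cells, grown in DMEM lacking phenol red with 10% FBS, receive compound titrations; after three days at 37 degrees C, surviving cell ATP is quantified by CellTiter-Glo luminescence and responses normalized and curve-fitted.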
RGS4 inh: Inhibitors of Regulator of G Protein Signaling (RGS) 4: qHTS; Regulator of G-protein signaling 4 (Homo sapiens), P49798; Transcreener GDP fluorescence polarization, RGS4-accelerated GTP hydrolysis; Potency, µM (doses to about 114 µM), for the others: at the highest dose activity change, negative = inhibition, most hits filed as inhibitors; 390,000 tested, 0.039% active; AID 504845, 2011; further: on the % scale 0 is the no-effect control and ±100 the full control effect; nearly all actives have a fitted effect of over 75% in size
Target sequence (P49798 whole entry, looked up): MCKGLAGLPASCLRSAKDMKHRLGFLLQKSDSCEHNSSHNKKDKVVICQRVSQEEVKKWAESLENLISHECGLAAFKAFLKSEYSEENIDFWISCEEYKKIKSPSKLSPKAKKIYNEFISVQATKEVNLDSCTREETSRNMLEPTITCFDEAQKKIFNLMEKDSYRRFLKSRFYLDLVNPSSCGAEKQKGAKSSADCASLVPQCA
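MLSMR compounds (23 nl, pin-transferred) preincubated 10 min at room temperature with a 500nM (2x) first reagent, then RGS4 at 900nM (2x) plus Transcreener GDP mix added; fluorescence polarization (620/688 nm) read before and after 90 min at 30 °C.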
KB-3-1 tox: qHTS assay for MDR1-selective chemotherapeutics: Primary screen using the parental adenocarcinoma cell KB-3-1; KB-3-1 viability, CellTiter-Glo ATP luminescence, 72 h; Potency, µM (top dose mostly 46.1 µM), usual class: cytotoxic; 400,000 tested, 1.4% active; further: on the % scale 0 is the no-effect control and ±100 the full control effect; nearly all actives have a fitted effect of over 60% in size
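KB-3-1 parental drug-naive adenocarcinoma cells in DMEM/10% FBS, incubated 72 h at 37 C with pin-transferred compounds across a concentration series. Viability by CellTiter-Glo luminescence; concentration-response curves fitted after normalization.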
SW480 rerep: A quantitative high throughput screen for small molecules that induce DNA re-replication in SW480 colon adenocarcinoma cells | SW480 DNA re-replication, Hoechst DNA content imaging, 48 h | Potency, µM (series often up to 46.1 µM), without a hit: at the top dose re-replication activation, usual class: activators | 340,000 tested, 1.8% active | AID 624297, 2012; further: % of control where 0% means no effect; nearly all actives have a fitted effect of over 55% in size
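Treated cells incubate 48 hr (37 C, 5% CO2), are stained 40 min with Hoechst, and nuclear fluorescence is enumerated; a rise in nuclei with high DNA signal marks re-replication.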
TSG101-PTAP inh: qHTS Assay for Iinhibitors of HIV-1 Budding by Blocking the Interaction of PTAP/TSG101; Tumor susceptibility gene 101 protein (Homo sapiens), Q99816; Fluorescence polarization, FITC-PTAP peptide / Tsg101 binding; Potency, µM (top dose mostly 115 µM), without a hit: at the highest dose activity change, negative = inhibition, most hits filed as inhibitors; 340,000 tested, under 10 active; AID 493005, 2010; active means well fitted inhibition curve with a large enough effect in the main read-out, with a control signal flat, not every such curve was filed as active; inconclusive means small, poorly fitted or top-dose-only effect, or effect the other way, or a change in a side signal; inactive means no such curve, though single readings can be large or run the other way; further: % of control where 0% means no effect
Target sequence (Q99816 whole entry, looked up): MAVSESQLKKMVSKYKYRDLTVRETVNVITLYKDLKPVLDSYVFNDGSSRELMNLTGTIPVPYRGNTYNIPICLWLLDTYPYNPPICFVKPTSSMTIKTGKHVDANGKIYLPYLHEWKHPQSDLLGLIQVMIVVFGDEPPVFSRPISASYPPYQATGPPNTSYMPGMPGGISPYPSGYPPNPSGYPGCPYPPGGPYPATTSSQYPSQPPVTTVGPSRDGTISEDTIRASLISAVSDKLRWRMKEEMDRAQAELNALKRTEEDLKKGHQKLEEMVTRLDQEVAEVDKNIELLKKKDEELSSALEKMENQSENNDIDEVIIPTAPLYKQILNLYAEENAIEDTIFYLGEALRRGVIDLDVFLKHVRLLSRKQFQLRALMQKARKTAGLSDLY
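Steps: Tsg101 binding domain dispensed (10 uM final), compounds pinned in DMSO, FITC-labeled PTAP-motif peptide added (50 nM final); after 20 min binding at room temperature, polarization measured.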
An asterisk follows results filed as active; i = inactive; ? = inconclusive; nt = not tested or not shown; [ ] = remark or other dose. Hits are enriched below; roughly 6.6% of the tested compounds scored in any of these assays. Unless noted, the call rests on the fitted dose curve; in most records, active means well fitted curve in the direction sought with a large enough effect; inconclusive means small, poorly fitted or top-dose-only effect, or another doubt; inactive means no such curve, though single readings can be large; an effect the other way counts as inactive or inconclusive. Potency means the concentration at half of the fitted maximal effect.

SMILES | MCF10A rerep | KB-V1 MDR tox | RGS4 inh | KB-3-1 tox | SW480 rerep | TSG101-PTAP inh
O=C1N/C(=C/c2ccc(N3CCOCC3)o2)C(=O)N1c1ccccc1 | 3.7µM* | i | ? | i | 8.2µM* | ?
COCCCNC(=S)N1CCCN(c2nc3cc(C)c(C)cc3cc2C#N)CC1 | 18µM* | i | -3% | i | ? | -7%
Cc1cc(C)c(C)c(S(=O)(=O)N2CCC(C(=O)N(C)Cc3nc4ccccc4c(=O)[nH]3)CC2)c1C | 24% | 23µM* | ? | i | 9% | -4%
CS(=O)(=O)c1nc(-c2ccccc2)cc(-c2ccccc2)c1C#N | 2.9µM* | i | -48% | ? | 6.5µM* | -4%
O=C(Cc1ccc(-c2ccccc2)cc1)NCCS(=O)(=O)N1CCN(c2ccccc2F)CC1 | nt | nt | -47% | nt | nt | nt
O=C1/C(=C/c2cccnc2)SC(=S)N1N1CCOCC1 | 1% | i | 11% | i | -3% | -2%
CN(Cc1ccccc1)C(=O)C1CCN(S(=O)(=O)Cc2ccccc2)CC1 | nt | i | 13% | i | nt | nt
COC(=O)C1=C(Nc2ccc(C)cc2)C=C(C)C(C(=O)OC)C1c1ccc(OC)cc1 (configuration not stated) | ? | i | -18% | i | 15µM* | -4%
CCOC(=O)C1CCCCN1S(=O)(=O)c1csc(C(N)=O)c1 (configuration not stated) | nt | i | 30% | i | nt | nt
Cc1cc(C)nc(NC(=NCCc2c[nH]c3ccccc23)NC(=O)Nc2ccccc2)n1 | 26µM* | i | -1% | i | ? | 1%
Cc1ccc(OCC(=O)NNC(=O)C2CCC2)cc1C | 3.3µM* | i | 17% | i | -2% | -5%
CCOc1ccc(CCNC(=O)c2ccc3c(c2)N(Cc2ccccc2F)C(=O)c2ccccc2S3=O)cc1OCC (configuration not stated) | nt | i | 0% | i | nt | nt
Cc1ccc(C)c(C(=O)NC2CC(C)(C)NC(C)(C)C2)c1 | 0% | i | 14% | i | -5% | -6%
CCCCCn1c(CN(C)Cc2ccccc2)nc2c1c(=O)n(C)c(=O)n2C | ? | 2.3µM* | -5% | 18µM* | 5% | -5%
OCCN1CCN(C2CCC(c3ccc(F)cc3)c3ccc(F)cc32)CC1 (configuration not stated) | 21µM* | ? | -30% | ? | ? | -3%
Cc1ccc(Sc2c([N+](=O)[O-])ncn2C)cc1 | ? | i | 26% | i | 6% | -1%
N#CCc1ccc(NC(=O)/C=C/c2ccc([N+](=O)[O-])o2)cc1 | 16µM* | ? | ? | 5.2µM* | ? | 0%
CCN(CC)S(=O)(=O)c1ccc(OC)c(NC(=S)Nc2ccc(C)c(C)c2)c1 | ? | 18µM* | ? | i | ? | 0%
COc1ccc(C(C)=O)cc1CSc1nnc(-c2ccc(Cl)cc2)n1-c1ccccc1 | ? | 15µM* | 6% | ? | 10%[9.22 µM] | -1%
CCOc1ccc(CCNC(=O)c2cc3c(-c4cccc(OC)c4)nn(C)c3s2)cc1OCC | nt | 23µM* | -8% | ? | nt | nt
O=C1C(Nc2ccccc2)=C(N2CCCCC2)C(=O)c2ccccc21 | ? | i | -19% | ? | 0%[9.22 µM] | 3%
COc1ccc(-c2cc(C(F)(F)F)nc(NCc3ccco3)n2)cc1OC | 13% | 2.3µM* | -35% | i | 4% | -6%
CCOC(=O)N1CCN(C(=O)c2ccc(S(=O)(=O)Nc3ccc(C)cc3)cc2)CC1 | -3% | 10µM* | -6% | 7.3µM* | -3% | -4%
CCN(CC(O)Cn1c2ccccc2c2ccccc21)S(=O)(=O)c1ccc(C)cc1 (configuration not stated) | ? | ? | 13% | ? | ? | -7%
O=C(c1ccc(CS(=O)Cc2ccc(Cl)cc2)o1)N1CCN(c2ccccn2)CC1 (configuration not stated) | 7% | ? | 1% | i | 12% | -2%
SMILES | MCF10A rerep | KB-V1 MDR tox | RGS4 inh | KB-3-1 tox | SW480 rerep | TSG101-PTAP inh
N#Cc1c(NC(=O)c2cnccn2)sc2c1CCCC2 | ? | 16µM* | -19% | ? | 5.8µM* | -6%
CCOC(=O)c1c(C)[nH]c(CCC(=O)Nc2ccccc2C(=O)OC)c1C | nt | nt | 26% | nt | nt | nt
C=CCOc1nc2c(c(=O)n(C)c(=O)n2C)n1Cc1ccccc1 | -1% | 8.2µM* | -2% | ? | ? | -3%
COc1cc(-c2nnc(SCc3ccccc3Cl)o2)cc(OC)c1OC | 21µM* | 2.3µM* | -8% | i | -4% | 0%
CCOC(=O)CCCc1ccc(/C(C)=N/NC(N)=S)cc1 | 20% | 8.2µM* | -31% | ? | -1% | -3%
CCc1noc(C)c1C(=O)Nc1nc(-c2ccc(Cl)cc2Cl)cs1 | 16µM* | ? | -8% | ? | 13% | 1%
O=C(NN=Cc1ccc(Cl)cc1Cl)C1CC1 | 5% | 15µM* | -6% | i | -5% | -3%
COc1cccc(C2NC(=O)NC(C)=C2C(=O)Nc2ccc(C)cc2)c1 (configuration not stated) | 1% | i | 1% | i | -2% | -2%
COc1ccc(-c2nnc(SCCOc3ccccc3C)o2)cc1OC | nt | i | -8% | i | nt | nt
Cc1ccc(C2=NN(CC(=O)NCCc3ccc(Cl)cc3)C(=O)CC2)cc1 | nt | nt | -5% | nt | nt | nt
COc1ccccc1CNC(=O)c1ccc(CSc2nc3ccncc3n2Cc2cccc(F)c2)cc1 | nt | i | -16% | i | nt | nt
CC(C)(C)OC(=O)N1CCC(c2c(C(=O)NC3CCCCC3)cnn2-c2cccc(Cl)c2)CC1 | nt | i | 13% | i | nt | nt
CSc1ccccc1OCc1cc(C(=O)NC(C)c2cnn(C)c2)no1 (configuration not stated) | -2% | nt | -50% | nt | 6% | -2%
CCOc1ccc(NC(=O)Cn2cc(C(=O)c3ccc(OCC)cc3)c(=O)c3cc4c(cc32)OCCO4)cc1 | nt | i | -13% | i | nt | nt
